Laboratory results: PubChem BioAssay (Tox21)
Inconclusive results are not listed. Calls of active or inactive are those of the source. Unless noted, calls come from the whole dose curve; as a rule, active = well fitted curve in the direction sought with a large enough effect in the repeat runs; inconclusive = weak or mixed curves; inactive = no such curve, though single readings can be large; an effect the other way counts as inactive or inconclusive.

Assays:
[1] = qHTS assay to identify small molecule antagonists of the TGF-beta/Smad signaling pathway - cell viability counter screen (AID 1346824); note: nearly all actives have a fitted effect of over 50% in size
Method in brief: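 SBE-bla HEK 293T cells were plated overnight at 37 C, then given compounds in DMSO plus TGF-beta1 (added as 0.25 ng/mL solution) for 5 hr. After the bla read, CellTiter-Glo was added to the same wells and luminescence read after 30 min at room temperature.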

[2] = qHTS assay to identify small molecule agonists of the TGF-beta/Smad signaling pathway - cell viability counter screen (AID 1346829); note: top concentration of the series differs between compounds; nearly all actives have a fitted effect of over 45% in size
Method in brief: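 After overnight seating at 37 C and 5% CO2, reporter cells got compounds for 5 hr and FRET substrate for 2 hr; cell viability then came from CellTiter-Glo luminescence.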

[3] = qHTS assay to identify small molecule agonists of the TGF-beta/Smad signaling pathway (AID 1346859; active = well fitted activation curve with a large enough effect in the signal ratio in the repeat runs, not every such curve was filed as active; the % refers to the signal ratio; note: series mostly up to about 77 µM)
Method in brief: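 SBE-bla HEK293T cells plated overnight, then compound exposure for 5 h at 37 C. Beta-lactamase reporter read with LiveBLAzer B/G FRET substrate after 2 h at room temperature, fluorescence at 405 nm excitation, 460/530 nm emission.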

[4] = target: Thyrotropin-releasing hormone receptor (Homo sapiens) (UniProt P34981); experiment: qHTS assay to identify small molecule antagonists of the thyrotropin-releasing hormone receptor (TRHR) signaling pathway (AID 1346877; active = well fitted inhibition curve with a large enough effect in the repeat runs, not every such curve was filed as active; note: series mostly up to about 51 µM)
Method in brief: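 Intracellular calcium fluorescence, read kinetically every second over 3 min, reports TRH-evoked signalling in HEK293 cells carrying TRHR. Test compounds were added 5 min ahead of a 1 nM TRH challenge.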

[5] = target: Thyrotropin-releasing hormone receptor (Homo sapiens) (UniProt P34981); experiment: qHTS assay to identify small molecule agonists of the thyrotropin-releasing hormone receptor (TRHR) signaling pathway (AID 1346891; calls by dose curve; note: series mostly up to about 58 µM)
Method in brief: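 HEK293 cells expressing TRHR plated 18 h at 37 C/5% CO2, calcium dye-loaded 2 h at 37 C, then compound added (agonist mode); kinetic calcium fluorescence read 3 min at 1 s intervals; 15 concentrations in triplicate.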

[6] = Human pregnane X receptor (PXR) small molecule agonists, qHTS cell viability counter screen (AID 1346977); note: nearly all actives have a fitted effect of over 50% in size
Method in brief: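 PXR-Luc HepG2 cells (2,000/well, 5% charcoal-stripped FBS) preincubated 5 hr, then exposed to compounds 24 hr at 37 C. Viability read in the same wells by CellTiter-Fluor fluorescence, reagent added at 23 hr, 1 hr incubation.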

[7] = Caspase-3/7 induction in HepG2 cells by small molecules, qHTS assay (AID 1346978); note: nearly all actives have a fitted effect of over 15% in size
Method in brief: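 Wild-type HepG2 cells (2,000/well) were settled 5 h at 37 C, 5% CO2, then exposed to compounds in DMSO for 17 h. Caspase-3/7 activity was read by luminescence 30 min after adding Caspase-Glo 3/7 reagent at room temperature.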

[8] = Caspase-3/7 induction in CHO-K1 cells by small molecules, qHTS cell viability counter screen (AID 1346979); note: nearly all actives have a fitted effect of over 35% in size
Method in brief: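 Wild-type CHO-K1 cells (1,500/well) treated with compound after 5 h plating; after 16 h at 37C, viability read as CellTiter-Fluor fluorescence following 1 h reagent incubation, in the same wells as the caspase read.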

[9] = Caspase-3/7 induction in CHO-K1 cells by small molecules, qHTS assay (AID 1346980); note: nearly all actives have a fitted effect of over 15% in size
Method in brief: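 Wild-type cells were seeded at 1,500 per well and settled 5 hr at 37 C, 5% CO2, then exposed to DMSO-dissolved compounds for 17 hr. Caspase-Glo 3/7 reagent was added, and luminescence was read after 30min at room temperature.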

[10] = Caspase-3/7 induction in HepG2 cells by small molecules, qHTS cell viability counter screen (AID 1346981); note: series mostly up to about 92 µM; nearly all actives have a fitted effect of over 30% in size
Method in brief: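 HepG2, WT, 2,000 cells/well; 5 hr pre-incubation 37 C/5% CO2; compound pin-transferred from DMSO; 16 hr exposure; CellTiter-Fluor, 1 hr; fluorescence read.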

[11] = target: Nuclear receptor subfamily 1 group I member 2 (Homo sapiens) (UniProt O75469); experiment: Human pregnane X receptor (PXR) small molecule agonists, qHTS assay (AID 1346982); note: nearly all actives have a fitted effect of over 35% in size
Method in brief: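 Luciferase signal from ONE-Glo (30 min, room temperature) measured activation of hPXR-driven CYP3A4 reporter expression in PXR-Luc HepG2 cells treated with compounds for 24 hr at 37 C.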

[12] = target: Nuclear receptor subfamily 1 group I member 2 (Homo sapiens) (UniProt O75469); experiment: CYP3A4 induction through human pregnane X receptor (PXR) by small molecules, qHTS assay (AID 1346984); note: nearly all actives have a fitted effect of over 40% in size
Method in brief: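 Luminescence readout: luciferase signal after One-Glo (30 min, room temperature), following 3 h at 37C with 3uM final Luciferin-IPA P450 substrate. Cells were DPX-2 (HepG2, PXR/CYP3A4-luc co-transfected) dosed for 24 h.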

[13] = target: Nuclear receptor subfamily 1 group I member 2 (Homo sapiens) (UniProt O75469); experiment: Human pregnane X receptor (PXR) activation by small molecules, qHTS assay (AID 1346985); note: nearly all actives have a fitted effect of over 40% in size
Method in brief: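 DPX-2 cells (HepG2 co-transfected with a PXR response element and a CYP3A4-promoter luciferase construct) were seeded at 2,000 per well, rested 5 hr at 37C, then exposed to DMSO-dissolved compounds for 24 hr. Activation was read as luciferase luminescence.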

[14] = target: Cytochrome P450 2D6 (Homo sapiens) (UniProt P10635); experiment: Cytochrome P450 Family 2 Subfamily D Member 6 (CYP2D6) small molecule antagonists: luciferase reporter qHTS assay (AID 1671196); note: series mostly up to about 120 µM; nearly all actives have a fitted effect of over 50% in size
Method in brief: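 Read-out is luminescence from luciferin formed by CYP2D6 turnover of a proluciferin substrate, recorded as relative luminescence units. Reactions ran 1 h at room temperature after NADPH regeneration solution was added.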

[15] = target: Cytochrome P450 2C19 (Homo sapiens) (UniProt P33261); experiment: Cytochrome P450 Family 2 Subfamily C Member 19 (CYP2C19) small molecule antagonists: luciferase reporter qHTS assay (AID 1671197); note: nearly all actives have a fitted effect of over 65% in size; note: potency is the fitted concentration of half-maximal effect
Method in brief: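 Inhibition of CYP2C19 was scored from loss of luminescence in a P450-Glo proluciferin substrate assay, NADPH-started and run 1 h at 37C, with ketoconazole as positive control.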

[16] = target: Cytochrome P450 2C9 (Homo sapiens) (UniProt P11712); experiment: Cytochrome P450 Family 2 Subfamily C Member 9 (CYP2C9) small molecule antagonists: luciferase reporter qHTS assay (AID 1671198); note: series mostly up to about 120 µM; nearly all actives have a fitted effect of over 50% in size
Method in brief: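 CYP2C9 activity was measured with a P450-Glo proluciferin substrate. Enzyme–substrate mix was held with compound for 10 min at room temperature, then NADPH regeneration solution was added for 1 h at 37C. Luciferin product was read as luminescence.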

[17] = target: Cytochrome P450 1A2 (Homo sapiens) (UniProt P05177); experiment: Cytochrome P450 Family 1 Subfamily A Member 2 (CYP1A2) small molecule antagonists: luciferase reporter qHTS assay (AID 1671199)
Method in brief: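 P450-Glo CYP1A2, 1536-well qHTS: enzyme/proluciferin substrate + cpd (DMSO), 10 min RT; NADPH regen, 1 h RT; detection reagent, 20 min; luminescence, RLU.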

[18] = target: Voltage-gated inwardly rectifying potassium channel KCNH2 (Homo sapiens) (UniProt Q12809); experiment: Human Ether-a-go-go-Related Gene (hERG) channel small molecule antagonists: fluorescence cell-based qHTS assay (AID 1671200)
Method in brief: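 hERG-U2OS cells plated overnight at 37 C, loaded with FluxOR II dye 1 h at RT in dark; after 10 min, thallium stimulus added. Fluorescence (480/540 nm) read kinetically for 2 min at 1 s intervals.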

[19] = target: Cytochrome P450 3A4 (Homo sapiens) (UniProt P08684); experiment: Cytochrome P450 Family 3 Subfamily A Member 4 (CYP3A4) small molecule antagonists: luciferase reporter qHTS assay (AID 1671201)
Method in brief: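 P450-Glo CYP3A4 luminescent assay: compounds preincubated 10 min at room temperature with enzyme and proluciferin substrate, NADPH regeneration added, 1 h room-temperature reaction, stopped with luciferin detection reagent; luminescence read after 20 min. Ketoconazole positive control.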

Measured: Potency

Cytochrome P450 2C9 (Homo sapiens), sequence (P11712 whole entry, looked up): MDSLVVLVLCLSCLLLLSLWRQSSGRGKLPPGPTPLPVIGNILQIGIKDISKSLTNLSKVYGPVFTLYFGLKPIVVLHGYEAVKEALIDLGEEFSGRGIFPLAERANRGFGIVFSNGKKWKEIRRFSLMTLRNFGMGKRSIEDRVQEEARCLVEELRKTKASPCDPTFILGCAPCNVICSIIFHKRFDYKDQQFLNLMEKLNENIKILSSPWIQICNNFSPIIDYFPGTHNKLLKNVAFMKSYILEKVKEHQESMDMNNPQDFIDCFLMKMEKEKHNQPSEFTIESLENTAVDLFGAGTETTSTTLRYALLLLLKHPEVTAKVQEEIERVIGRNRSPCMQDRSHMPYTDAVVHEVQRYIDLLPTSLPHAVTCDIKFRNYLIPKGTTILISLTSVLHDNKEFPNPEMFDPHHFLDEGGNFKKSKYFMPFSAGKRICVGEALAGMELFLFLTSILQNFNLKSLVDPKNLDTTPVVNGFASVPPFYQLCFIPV
Thyrotropin-releasing hormone receptor (Homo sapiens), sequence (P34981 whole entry, looked up): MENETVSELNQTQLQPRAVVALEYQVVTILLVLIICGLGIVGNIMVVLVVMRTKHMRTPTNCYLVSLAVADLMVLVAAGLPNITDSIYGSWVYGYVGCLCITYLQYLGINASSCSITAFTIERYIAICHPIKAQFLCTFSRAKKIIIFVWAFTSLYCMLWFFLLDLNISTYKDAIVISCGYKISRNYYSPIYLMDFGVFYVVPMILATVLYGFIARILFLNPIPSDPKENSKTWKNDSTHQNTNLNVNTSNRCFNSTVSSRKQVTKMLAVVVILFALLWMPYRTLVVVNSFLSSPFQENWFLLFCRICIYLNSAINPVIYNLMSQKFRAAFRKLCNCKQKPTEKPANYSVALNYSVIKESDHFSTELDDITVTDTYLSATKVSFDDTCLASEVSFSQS
Nuclear receptor subfamily 1 group I member 2 (Homo sapiens), sequence (O75469 whole entry, looked up): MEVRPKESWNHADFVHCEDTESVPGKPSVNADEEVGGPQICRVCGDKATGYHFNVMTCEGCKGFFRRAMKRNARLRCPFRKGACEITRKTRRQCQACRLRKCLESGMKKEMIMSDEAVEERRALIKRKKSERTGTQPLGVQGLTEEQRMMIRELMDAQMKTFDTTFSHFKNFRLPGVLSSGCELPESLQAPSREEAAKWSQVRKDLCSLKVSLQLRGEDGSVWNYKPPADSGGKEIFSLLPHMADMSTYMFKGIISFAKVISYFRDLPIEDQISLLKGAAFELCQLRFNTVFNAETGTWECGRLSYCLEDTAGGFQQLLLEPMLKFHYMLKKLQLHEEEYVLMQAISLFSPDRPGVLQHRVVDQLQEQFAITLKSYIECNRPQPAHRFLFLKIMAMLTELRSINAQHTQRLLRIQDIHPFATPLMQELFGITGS
Cytochrome P450 2C19 (Homo sapiens), sequence (P33261 whole entry, looked up): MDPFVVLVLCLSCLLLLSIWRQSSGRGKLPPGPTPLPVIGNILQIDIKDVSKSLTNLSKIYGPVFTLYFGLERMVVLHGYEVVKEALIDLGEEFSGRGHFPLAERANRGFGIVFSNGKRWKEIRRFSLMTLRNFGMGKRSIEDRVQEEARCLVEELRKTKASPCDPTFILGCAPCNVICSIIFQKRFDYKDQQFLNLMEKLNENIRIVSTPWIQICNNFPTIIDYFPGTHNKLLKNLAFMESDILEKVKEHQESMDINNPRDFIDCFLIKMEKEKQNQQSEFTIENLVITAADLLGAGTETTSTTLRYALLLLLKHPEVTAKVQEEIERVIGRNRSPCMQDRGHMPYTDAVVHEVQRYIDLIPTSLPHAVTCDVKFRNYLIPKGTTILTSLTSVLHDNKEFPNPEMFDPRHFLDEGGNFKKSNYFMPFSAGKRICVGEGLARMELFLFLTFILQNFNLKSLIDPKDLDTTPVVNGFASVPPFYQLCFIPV
Cytochrome P450 2D6 (Homo sapiens), sequence (P10635 whole entry, looked up): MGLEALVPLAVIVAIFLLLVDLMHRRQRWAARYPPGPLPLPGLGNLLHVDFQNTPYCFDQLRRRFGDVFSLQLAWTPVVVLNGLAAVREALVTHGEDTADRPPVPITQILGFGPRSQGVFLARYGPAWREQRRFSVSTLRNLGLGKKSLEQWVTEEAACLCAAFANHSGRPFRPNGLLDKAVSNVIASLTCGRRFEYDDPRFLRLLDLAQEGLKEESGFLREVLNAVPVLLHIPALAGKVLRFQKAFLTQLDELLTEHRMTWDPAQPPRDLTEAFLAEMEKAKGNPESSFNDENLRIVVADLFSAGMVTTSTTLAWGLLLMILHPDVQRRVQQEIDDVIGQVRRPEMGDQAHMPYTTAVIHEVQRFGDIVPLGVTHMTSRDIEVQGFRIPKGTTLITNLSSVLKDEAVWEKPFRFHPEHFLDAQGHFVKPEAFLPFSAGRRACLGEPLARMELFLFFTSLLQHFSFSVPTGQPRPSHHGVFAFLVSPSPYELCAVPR
Voltage-gated inwardly rectifying potassium channel KCNH2 (Homo sapiens), sequence (Q12809 whole entry, looked up): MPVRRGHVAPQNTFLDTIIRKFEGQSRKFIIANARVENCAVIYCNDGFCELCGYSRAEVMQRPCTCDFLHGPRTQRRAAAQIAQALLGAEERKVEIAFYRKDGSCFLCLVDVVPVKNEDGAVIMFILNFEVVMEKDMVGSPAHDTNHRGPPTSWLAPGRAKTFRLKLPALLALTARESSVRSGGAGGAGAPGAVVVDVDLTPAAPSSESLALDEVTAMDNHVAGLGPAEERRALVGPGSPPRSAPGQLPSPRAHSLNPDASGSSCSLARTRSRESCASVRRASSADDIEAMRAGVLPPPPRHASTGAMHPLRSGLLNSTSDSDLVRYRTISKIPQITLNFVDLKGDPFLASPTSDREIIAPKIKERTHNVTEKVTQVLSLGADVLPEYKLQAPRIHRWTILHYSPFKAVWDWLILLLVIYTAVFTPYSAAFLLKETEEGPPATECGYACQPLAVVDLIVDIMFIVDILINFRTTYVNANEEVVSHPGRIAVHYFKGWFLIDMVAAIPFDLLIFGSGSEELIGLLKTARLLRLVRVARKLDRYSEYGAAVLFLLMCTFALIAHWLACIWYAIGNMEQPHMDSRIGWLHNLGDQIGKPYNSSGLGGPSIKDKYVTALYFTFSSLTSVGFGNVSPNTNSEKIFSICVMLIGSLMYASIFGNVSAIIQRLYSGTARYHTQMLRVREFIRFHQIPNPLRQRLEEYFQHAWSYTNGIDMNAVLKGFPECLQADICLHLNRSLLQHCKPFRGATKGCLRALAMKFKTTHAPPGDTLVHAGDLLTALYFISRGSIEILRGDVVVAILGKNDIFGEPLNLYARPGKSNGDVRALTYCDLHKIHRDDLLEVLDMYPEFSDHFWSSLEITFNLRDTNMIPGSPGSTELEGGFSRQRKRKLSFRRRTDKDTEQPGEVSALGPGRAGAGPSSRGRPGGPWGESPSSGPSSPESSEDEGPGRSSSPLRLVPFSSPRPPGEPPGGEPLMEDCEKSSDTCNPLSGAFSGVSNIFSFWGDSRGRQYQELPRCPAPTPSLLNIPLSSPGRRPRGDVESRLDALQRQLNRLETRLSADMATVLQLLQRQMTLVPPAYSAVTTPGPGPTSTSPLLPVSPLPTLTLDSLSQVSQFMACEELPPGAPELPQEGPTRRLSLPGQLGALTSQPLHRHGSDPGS
Cytochrome P450 3A4 (Homo sapiens), sequence (P08684 whole entry, looked up): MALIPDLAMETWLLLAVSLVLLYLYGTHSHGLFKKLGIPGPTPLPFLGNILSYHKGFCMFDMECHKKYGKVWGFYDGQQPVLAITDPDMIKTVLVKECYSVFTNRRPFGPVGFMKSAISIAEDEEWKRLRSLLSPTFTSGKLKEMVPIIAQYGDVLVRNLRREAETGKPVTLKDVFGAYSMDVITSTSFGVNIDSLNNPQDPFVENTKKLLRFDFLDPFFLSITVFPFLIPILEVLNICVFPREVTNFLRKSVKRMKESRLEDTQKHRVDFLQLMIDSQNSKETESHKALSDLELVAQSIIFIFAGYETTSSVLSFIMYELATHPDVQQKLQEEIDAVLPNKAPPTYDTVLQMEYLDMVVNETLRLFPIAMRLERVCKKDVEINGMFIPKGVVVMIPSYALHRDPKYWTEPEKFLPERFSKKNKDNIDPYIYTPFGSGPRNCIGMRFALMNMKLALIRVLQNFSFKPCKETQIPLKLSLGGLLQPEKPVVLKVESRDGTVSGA
Cytochrome P450 1A2 (Homo sapiens), sequence (P05177 whole entry, looked up): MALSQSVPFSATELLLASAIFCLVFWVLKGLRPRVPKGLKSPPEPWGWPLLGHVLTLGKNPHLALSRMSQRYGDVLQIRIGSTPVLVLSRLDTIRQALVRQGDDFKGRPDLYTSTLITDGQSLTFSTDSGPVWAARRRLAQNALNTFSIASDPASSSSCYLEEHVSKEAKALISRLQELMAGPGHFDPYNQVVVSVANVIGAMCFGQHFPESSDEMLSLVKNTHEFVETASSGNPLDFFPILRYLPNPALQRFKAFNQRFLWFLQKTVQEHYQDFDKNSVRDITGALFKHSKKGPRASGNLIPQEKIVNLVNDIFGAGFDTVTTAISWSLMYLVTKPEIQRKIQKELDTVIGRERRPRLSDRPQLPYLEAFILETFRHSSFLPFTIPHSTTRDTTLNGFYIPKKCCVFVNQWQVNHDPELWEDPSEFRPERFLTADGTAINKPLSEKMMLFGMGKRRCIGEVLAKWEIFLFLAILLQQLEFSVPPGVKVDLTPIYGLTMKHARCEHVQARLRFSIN

OC[C@H]1O[C@@H](O[C@@H]2[C@@H](CO)O[C@](O)(CO)[C@H]2O)[C@H](O)[C@@H](O)[C@H]1O
inactive: all assays above

CCCCCCCCCCCCCBr
active: [15] 70.8 µM
not listed: [12] | [13] | [17]
inactive: all other assays above

O=C(CN1CCNCC1)NC1CCCCC1
not listed: [14] | [18] | [19]
inactive: all other assays above
